Of roughly 7,900 targets only a part is listed; those with a hit were picked by preference. About 0.6% of all pairs of compound and target were hits. Unmarked numbers belong to inactive results.
Assays:
Assay in all cases: log2 fold change, soluble protein after heating vs DMSO (PISA); higher = thermal stabilisation; K562 cells, 10 uM, 30 min; active = over 0.2 and 3.5 SD of the protein, either way, in both replicates (recomputed)
[1] = compound: CC[C@@H]1C(=O)N(C)c2cnc(Nc3ccc(C(=O)NC4CCN(C)CC4)cc3OC)nc2N1C1CCCC1
Outline: (§1)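 K562 cells (2×10^6 cells/mL) were treated with 10 μM compound for 30 min, and aliquots were heated for 3 min over 48°C-58°C. Pooled aliquots were extracted in PBS with 0.5% NP-40 at 4°C, and the supernatant after 21,000xg for 90 min was measured by TMTpro 16plex LC-MS/MS with channel sums equalised. Reported thermal stability, relative to control samples and from duplicates, is a log2 fold change.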

volasertib = compound: CC[C@@H]1C(=O)N(C)c2cnc(Nc3ccc(C(=O)N[C@H]4CC[C@H](N5CCN(CC6CC6)CC5)CC4)cc3OC)nc2N1C(C)C [volasertib]
Outline: as §1

[2] = compound: CC[C@H](C)N1C=C(C2=C(C=C(C=C21)C3=CN=C(C=C3)N4CCNCC4)C(=O)NCC5=C(C=C(NC5=O)C)C)C
Outline: as §1

epoxomicin = compound: CC[C@H](C)[C@@H](C(=O)N[C@@H]([C@@H](C)O)C(=O)N[C@@H](CC(C)C)C(=O)[C@]1(CO1)C)NC(=O)[C@H]([C@@H](C)CC)N(C)C(=O)C [epoxomicin]
Outline: as §1

[3] = compound: CCn1c(C(=O)N(C2CC2)C2CC2)cc2c3c(ncn3C)c(Nc3cc(C)n(C)n3)nc21
Outline: as §1

[4] = compound: CCn1cc(-c2ccnc3[nH]c(-c4cccc(CN(C)C)c4)cc23)c(-c2ccc(NC(=O)N(C)C)cc2)n1
Outline: as §1

[5] = compound: CN(C)CC(=O)Nc1ccc2[nH]c(=O)c3ccccc3c2c1
Outline: as §1

rosiglitazone = compound: CN(CCOC1=CC=C(C=C1)C[C@H]2C(=O)NC(=O)S2)C3=CC=CC=N3 (racemic) [rosiglitazone]
Outline: as §1

[6] = compound: CN1C2=C(C3=C1C(=O)N(N=C3)CC4=CC(=CC=C4)N)SC(=C2)S(=O)C
Outline: as §1

[7] = compound: CN1CCC(CNc2ccc3ncc(-c4cccc(OC(F)(F)F)c4)n3n2)CC1
Outline: as §1

saracatinib = compound: CN1CCN(CCOc2cc(OC3CCOCC3)c3c(Nc4c(Cl)ccc5c4OCO5)ncnc3c2)CC1 [saracatinib]
Outline: as §1

sotrastaurin = compound: CN1CCN(c2nc(C3=C(c4c[nH]c5ccccc45)C(=O)NC3=O)c3ccccc3n2)CC1 [sotrastaurin]
Outline: as §1

alvocidib = compound: CN1CC[C@H](c2c(O)cc(O)c3c(=O)cc(-c4ccccc4Cl)oc23)[C@H](O)C1 [alvocidib]
Outline: as §1

Tubastatin A = compound: CN1CCc2c(c3ccccc3n2Cc2ccc(C(=O)NO)cc2)C1 [Tubastatin A]
Outline: as §1

[8] = compound: CNC(=O)C1=CC=CC=C1NC2=NC(=NC=C2Cl)NC3=C(C=C(C=C3)N4CCOCC4)OC
Outline: as §1

defactinib = compound: CNC(=O)c1ccc(Nc2ncc(C(F)(F)F)c(NCc3nccnc3N(C)S(C)(=O)=O)n2)cc1 [defactinib]
Outline: as §1

rucaparib = compound: CNCc1ccc(-c2[nH]c3cc(F)cc4c3c2CCNC4=O)cc1 [rucaparib]
Outline: as §1

[9] = compound: CNc1nc(-c2ccc3c(N)n[nH]c3c2)cc(N2C[C@@H](C(=O)NC3CCCCC3)CC[C@H]2C)n1
Outline: as §1

encorafenib = compound: COC(=O)N[C@@H](C)CNc1nccc(-c2cn(C(C)C)nc2-c2cc(Cl)cc(NS(C)(=O)=O)c2F)n1 [encorafenib]
Outline: as §1

[10] = compound: COC(=O)[C@H](CCSC)NC(=O)C1=C(C=C(C=C1)NC[C@H](CS)N)C2=CC=CC=C2
Outline: as §1

Chain of UniProt Q14980 (Q14980 whole entry, looked up): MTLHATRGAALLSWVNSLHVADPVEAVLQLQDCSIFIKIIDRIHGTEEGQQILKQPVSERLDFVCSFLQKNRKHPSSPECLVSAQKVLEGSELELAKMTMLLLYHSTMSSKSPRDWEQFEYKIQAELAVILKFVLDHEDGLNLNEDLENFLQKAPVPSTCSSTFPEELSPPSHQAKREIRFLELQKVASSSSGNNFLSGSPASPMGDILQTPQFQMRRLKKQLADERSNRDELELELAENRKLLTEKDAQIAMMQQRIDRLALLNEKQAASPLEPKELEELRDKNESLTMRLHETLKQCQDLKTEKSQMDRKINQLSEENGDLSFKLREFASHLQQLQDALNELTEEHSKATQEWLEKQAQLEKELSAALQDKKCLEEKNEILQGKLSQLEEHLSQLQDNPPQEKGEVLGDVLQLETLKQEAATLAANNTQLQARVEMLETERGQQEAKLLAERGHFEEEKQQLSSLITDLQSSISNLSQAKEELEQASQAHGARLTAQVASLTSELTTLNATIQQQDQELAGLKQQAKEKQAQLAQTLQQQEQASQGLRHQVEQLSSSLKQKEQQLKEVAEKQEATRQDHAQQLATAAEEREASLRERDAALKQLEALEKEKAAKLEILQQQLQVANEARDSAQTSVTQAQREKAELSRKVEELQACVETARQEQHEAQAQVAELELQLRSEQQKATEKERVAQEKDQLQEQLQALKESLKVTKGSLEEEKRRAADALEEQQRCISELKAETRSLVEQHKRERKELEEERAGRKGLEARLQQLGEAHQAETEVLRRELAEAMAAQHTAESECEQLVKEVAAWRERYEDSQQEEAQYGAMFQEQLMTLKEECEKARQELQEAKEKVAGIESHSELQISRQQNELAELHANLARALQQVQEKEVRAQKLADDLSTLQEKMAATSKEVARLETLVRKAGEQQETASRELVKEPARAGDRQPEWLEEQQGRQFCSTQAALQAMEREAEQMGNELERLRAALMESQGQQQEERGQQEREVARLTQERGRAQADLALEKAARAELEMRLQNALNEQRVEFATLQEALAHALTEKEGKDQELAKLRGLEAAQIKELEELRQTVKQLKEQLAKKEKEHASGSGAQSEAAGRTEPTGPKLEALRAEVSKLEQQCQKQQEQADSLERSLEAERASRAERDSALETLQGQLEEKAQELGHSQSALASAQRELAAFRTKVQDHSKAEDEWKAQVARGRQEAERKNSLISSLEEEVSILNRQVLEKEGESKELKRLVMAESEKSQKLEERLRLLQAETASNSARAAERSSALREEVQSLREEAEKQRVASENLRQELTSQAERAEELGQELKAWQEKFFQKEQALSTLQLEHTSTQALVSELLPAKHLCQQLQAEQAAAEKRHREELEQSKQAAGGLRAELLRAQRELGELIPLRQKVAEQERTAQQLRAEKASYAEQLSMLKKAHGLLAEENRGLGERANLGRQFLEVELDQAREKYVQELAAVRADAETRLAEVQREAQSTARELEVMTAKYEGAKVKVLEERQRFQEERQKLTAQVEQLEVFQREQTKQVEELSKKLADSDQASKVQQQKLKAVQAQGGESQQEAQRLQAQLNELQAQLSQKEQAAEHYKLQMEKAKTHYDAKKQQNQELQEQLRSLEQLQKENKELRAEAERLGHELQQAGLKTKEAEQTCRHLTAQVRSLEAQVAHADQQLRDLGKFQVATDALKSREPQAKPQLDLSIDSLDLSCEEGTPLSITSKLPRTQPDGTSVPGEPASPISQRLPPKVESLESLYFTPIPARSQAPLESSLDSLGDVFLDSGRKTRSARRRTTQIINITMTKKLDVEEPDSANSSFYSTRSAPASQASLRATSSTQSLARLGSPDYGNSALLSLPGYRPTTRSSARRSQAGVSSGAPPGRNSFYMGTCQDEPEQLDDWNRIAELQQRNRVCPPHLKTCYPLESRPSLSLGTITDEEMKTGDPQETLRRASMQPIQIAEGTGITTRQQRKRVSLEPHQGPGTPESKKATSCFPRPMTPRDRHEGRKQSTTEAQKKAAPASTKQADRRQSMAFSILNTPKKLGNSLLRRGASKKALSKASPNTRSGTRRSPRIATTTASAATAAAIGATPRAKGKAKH
Chain of UniProt O43181 (O43181 whole entry, looked up): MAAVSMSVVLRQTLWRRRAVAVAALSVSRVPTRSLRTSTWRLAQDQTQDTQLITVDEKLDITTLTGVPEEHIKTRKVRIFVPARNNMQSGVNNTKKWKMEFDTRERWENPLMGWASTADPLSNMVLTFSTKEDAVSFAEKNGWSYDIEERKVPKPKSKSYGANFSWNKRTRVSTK
Chain of UniProt Q8N6M0 (Q8N6M0 whole entry, looked up): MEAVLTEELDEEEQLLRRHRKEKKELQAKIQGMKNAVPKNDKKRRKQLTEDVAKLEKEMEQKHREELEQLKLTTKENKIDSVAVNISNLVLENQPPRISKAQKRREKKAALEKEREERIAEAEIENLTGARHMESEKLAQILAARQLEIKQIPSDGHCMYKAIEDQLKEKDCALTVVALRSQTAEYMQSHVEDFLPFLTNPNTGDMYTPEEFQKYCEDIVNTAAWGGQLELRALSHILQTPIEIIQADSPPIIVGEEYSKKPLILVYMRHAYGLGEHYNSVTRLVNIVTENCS
Chain of UniProt O00567 (O00567 whole entry, looked up): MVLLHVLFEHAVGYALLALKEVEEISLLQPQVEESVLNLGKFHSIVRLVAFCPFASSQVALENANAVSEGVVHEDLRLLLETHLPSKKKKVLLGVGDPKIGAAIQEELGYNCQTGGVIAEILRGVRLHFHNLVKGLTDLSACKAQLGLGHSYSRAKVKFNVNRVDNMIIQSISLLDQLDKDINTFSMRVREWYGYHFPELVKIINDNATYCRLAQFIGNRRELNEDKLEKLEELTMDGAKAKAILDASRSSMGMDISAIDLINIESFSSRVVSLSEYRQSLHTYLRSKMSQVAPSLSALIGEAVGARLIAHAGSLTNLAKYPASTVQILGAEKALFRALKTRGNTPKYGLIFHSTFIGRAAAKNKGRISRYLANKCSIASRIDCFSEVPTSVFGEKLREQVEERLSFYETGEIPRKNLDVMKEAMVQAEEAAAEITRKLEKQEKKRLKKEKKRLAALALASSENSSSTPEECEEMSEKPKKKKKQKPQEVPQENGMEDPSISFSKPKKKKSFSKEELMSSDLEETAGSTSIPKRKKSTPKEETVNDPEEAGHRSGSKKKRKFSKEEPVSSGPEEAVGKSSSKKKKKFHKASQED
Chain of UniProt P49116 (P49116 whole entry, looked up): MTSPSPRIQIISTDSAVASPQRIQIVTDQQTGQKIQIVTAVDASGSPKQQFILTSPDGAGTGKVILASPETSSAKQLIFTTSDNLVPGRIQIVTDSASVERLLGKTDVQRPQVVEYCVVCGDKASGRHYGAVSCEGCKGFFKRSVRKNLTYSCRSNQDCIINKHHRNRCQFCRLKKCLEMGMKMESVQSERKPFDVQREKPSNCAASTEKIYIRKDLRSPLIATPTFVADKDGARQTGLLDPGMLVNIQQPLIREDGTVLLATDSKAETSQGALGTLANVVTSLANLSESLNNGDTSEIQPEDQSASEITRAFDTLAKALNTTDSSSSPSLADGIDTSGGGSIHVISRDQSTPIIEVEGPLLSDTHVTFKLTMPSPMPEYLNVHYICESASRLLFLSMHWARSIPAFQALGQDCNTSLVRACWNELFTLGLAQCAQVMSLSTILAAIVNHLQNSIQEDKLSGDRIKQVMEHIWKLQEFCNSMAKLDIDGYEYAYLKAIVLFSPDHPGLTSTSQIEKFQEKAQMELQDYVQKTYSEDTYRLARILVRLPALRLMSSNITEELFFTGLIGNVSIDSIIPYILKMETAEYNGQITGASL
Chain of UniProt Q15738 (Q15738 whole entry, looked up): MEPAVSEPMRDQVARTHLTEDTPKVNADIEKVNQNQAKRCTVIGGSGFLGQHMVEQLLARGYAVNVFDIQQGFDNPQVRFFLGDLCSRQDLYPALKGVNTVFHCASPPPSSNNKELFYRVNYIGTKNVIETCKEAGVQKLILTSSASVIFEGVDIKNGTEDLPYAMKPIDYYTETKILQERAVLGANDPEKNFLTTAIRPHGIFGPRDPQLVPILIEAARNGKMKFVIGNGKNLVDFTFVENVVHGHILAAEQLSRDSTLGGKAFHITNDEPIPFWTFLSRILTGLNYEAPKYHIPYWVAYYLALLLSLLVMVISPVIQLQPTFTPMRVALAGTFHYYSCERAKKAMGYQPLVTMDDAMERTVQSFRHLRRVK
Chain of UniProt Q9BWT6 (Q9BWT6 whole entry, looked up): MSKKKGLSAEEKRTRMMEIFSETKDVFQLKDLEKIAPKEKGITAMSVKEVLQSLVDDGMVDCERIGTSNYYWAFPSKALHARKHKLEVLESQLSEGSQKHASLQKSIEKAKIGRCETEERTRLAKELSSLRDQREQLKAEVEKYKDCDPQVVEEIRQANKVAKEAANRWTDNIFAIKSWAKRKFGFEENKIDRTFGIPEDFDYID
Chain of UniProt Q86WC4 (Q86WC4 whole entry, looked up): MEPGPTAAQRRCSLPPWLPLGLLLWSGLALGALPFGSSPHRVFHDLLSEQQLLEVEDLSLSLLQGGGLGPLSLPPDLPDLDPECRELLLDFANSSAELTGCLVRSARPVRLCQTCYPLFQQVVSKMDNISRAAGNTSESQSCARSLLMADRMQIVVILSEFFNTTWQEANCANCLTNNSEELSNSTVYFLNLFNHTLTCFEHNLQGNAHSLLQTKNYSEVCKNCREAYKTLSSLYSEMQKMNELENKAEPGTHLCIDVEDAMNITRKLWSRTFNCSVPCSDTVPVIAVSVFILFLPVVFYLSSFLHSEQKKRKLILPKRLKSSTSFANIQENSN
Chain of UniProt Q9UI09 (Q9UI09 whole entry, looked up): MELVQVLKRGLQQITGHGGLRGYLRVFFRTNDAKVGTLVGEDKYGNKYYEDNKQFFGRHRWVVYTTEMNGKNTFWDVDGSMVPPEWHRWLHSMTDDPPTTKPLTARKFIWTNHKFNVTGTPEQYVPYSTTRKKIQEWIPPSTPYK
Chain of UniProt Q9NRP0 (Q9NRP0 whole entry, looked up): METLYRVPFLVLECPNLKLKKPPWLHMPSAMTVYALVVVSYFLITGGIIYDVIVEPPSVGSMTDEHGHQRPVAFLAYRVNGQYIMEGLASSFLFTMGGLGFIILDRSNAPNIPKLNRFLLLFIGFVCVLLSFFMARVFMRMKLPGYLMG

Target | log2 fold change [1] | log2 fold change (volasertib) | log2 fold change [2] | log2 fold change (epoxomicin) | log2 fold change [3] | log2 fold change [4] | log2 fold change [5] | log2 fold change (rosiglitazone) | log2 fold change [6] | log2 fold change [7] | log2 fold change (saracatinib) | log2 fold change (sotrastaurin) | log2 fold change (alvocidib) | log2 fold change (Tubastatin A) | log2 fold change [8] | log2 fold change (defactinib) | log2 fold change (rucaparib) | log2 fold change [9] | log2 fold change (encorafenib) | log2 fold change [10]
NA, A0A0B4J2A0 | -0.163 | -0.036 | 0.008 | 0.11 | -0.04 | -0.055 | -0.004 | 0.049 | -0.078 | -0.101 | 0.007 | 0.044 | -0.058 | -0.058 | -0.077 | -0.051 | -0.005 | -0.022 | -0.003 | -0.037
NR2C2 isoform 2 (UniProt P49116) | 0.051 | -0.102 | 0.055 | 0.036 | -0.015 | 0.049 | -0.069 | 0.022 | 0.036 | 0.046 | 0.052 | -0.041 | 0.077 | -0.013 | 0.005 | 0.001 | 0.071 | -0.044 | 0.053 | 0.028
MND1 (UniProt Q9BWT6) | -0.081 | -0.175 | -0.036 | 0.049 | 0.045 | -0.076 | -0.015 | -0.008 | 0.04 | -0.468 (active) | 0.006 | 0.036 | 0.011 | -0.006 | -0.029 | -0.021 | 0.05 | -0.059 | -0.15 | 0.023
OXR1 (UniProt Q8N573) | -0.052 | -0.071 | 0.035 | -0.013 | 0.006 | 0.026 | 0.062 | 0.005 | -0.033 | -0.257 (active) | -0.039 | -0.049 | -0.011 | 0.008 | -0.038 | -0.059 | -0.014 | -0.063 | 0 | 0.003
OSTM1 (UniProt Q86WC4) | -0.216 | -0.169 | 0.058 | 0.107 | -0.12 | -0.215 | -0.072 | 0.004 | 0.035 | -0.064 | -0.038 | 0.007 | 0.001 | 0.031 | 0.19 | -0.048 | -0.015 | -0.086 | 0.022 | 0.002
PACS1 (UniProt Q6VY07) | 0 | -0.03 | 0.208 | -0.045 | -0.025 | -0.006 | 0.006 | 0.039 | 0.029 | 0.014 | -0.018 | -0.043 | 0.002 | 0.038 | -0.076 | -0.045 | 0.022 | 0.037 | -0.01 | -0.018
OTUD6B (UniProt Q8N6M0) | -0.163 | -0.435 (active) | 0.036 | 0.094 | -0.032 | -0.055 | 0.066 | 0.09 | -0.019 | -0.137 | -0.009 | -0.035 | -0.147 | -0.007 | -0.008 | -0.138 | 0.019 | 0.001 | 0.122 | -0.055
OSTC (UniProt Q9NRP0) | -0.01 | -0.141 | 0.011 | -0.073 | 0.006 | 0.039 | 0.073 | 0.048 | -0.129 | -0.053 | 0.111 | -0.05 | -0.048 | -0.174 | 0.03 | -0.053 | -0.036 | -0.004 | 0.047 | -0.046
NNT (UniProt Q13423) | 0 | 0.013 | 0.036 | 0.023 | -0.018 | -0.073 | 0.015 | 0.042 | -0.097 | -0.008 | 0.005 | 0 | -0.024 | -0.01 | 0.017 | -0.009 | -0.053 | -0.036 | -0.001 | -0.014
NSDHL (UniProt Q15738) | -0.005 | 0.084 | 0.105 | -0.004 | 0.08 | -0.018 | 0.012 | 0.002 | -0.193 | -0.001 | -0.07 | 0.043 | -0.051 | -0.004 | 0.072 | -0.037 | -0.094 | 0.041 | -0.019 | -0.021
NEDD4L (UniProt Q96PU5) | -0.02 | -0.425 (active) | 0.03 | 0.012 | -0.015 | -0.09 | 0.023 | 0.029 | 0.039 | -0.099 | -0.014 | -0.063 | -0.121 | 0.057 | 0.068 | -0.135 | 0.002 | -0.059 | 0.03 | -0.023
NDUFA12 (UniProt Q9UI09) | -0.135 | -0.244 | 0.081 | 0.046 | -0.063 | -0.173 | 0.119 | 0.082 | -0.054 | -0.632 (active) | 0.029 | -0.017 | -0.094 | 0 | -0.027 | -0.037 | -0.061 | 0.031 | 0.05 | -0.018
NUMA1 (UniProt Q14980) | 0.065 | 0.034 | 0.039 | -0.044 | -0.031 | 0.068 | 0.003 | -0.035 | 0.115 | -0.191 | -0.069 | -0.235 | -0.063 | 0.14 | -0.057 | -0.017 | 0.118 | 0.055 | 0.174 | -0.009
NDUFS4 (UniProt O43181) | 0.052 | 0.074 | -0.037 | -0.025 | -0.007 | 0.071 | -0.079 | -0.046 | 0.033 | -0.013 | 0.117 | 0.1 | 0.049 | -0.082 | -0.025 | 0.035 | 0.011 | -0.074 | -0.051 | 0.079
NOP56 (UniProt O00567) | 0.141 | 0.238 | 0.034 | -0.44 | -0.006 | 0.066 | -0.208 | -0.079 | 0.299 | 0.168 | -0.034 | 0.018 | 0.104 | -0.01 | -0.067 | 0.375 | 0.233 | -0.028 | 0.057 | 0.007
